Screening data as filed in PubChem.
IL-1B inflam inh – qHTS for Inhibitors of Inflammasome Signaling: IL-1-beta AlphaLISA Primary Screen; THP-1 LPS/ATP IL-1B secretion, AlphaLISA, 16 h; hits give low values; AID 743279, 2014; 360,000 compounds, 4.7% hits; activity change, % at 57.5 µM; in the data active = activity change below about -50%; inconclusive = mostly about -30% to -49%; also: % is scaled to controls: 0 for no effect and ±100 for the full control effect
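Secreted IL-1B measured by AlphaLISA bead assay after 16 h compound exposure of THP-1 cells; compounds (final up to 57.5 uM) added 1 h before LPS (250 ng/mL) and ATP (1.25 mM) stimulation; lower signal means less secretion.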
TGFb SMAD3 inh – qHTS for Inhibitors of TGF-b; AID 588855, 2011; 410,000 compounds, 1.2% hits; Potency, µM (series often up to 46.1 µM), for the others: at the highest dose activity, negative = inhibition, hits mostly inhibitors; HepG2 CAGA-GFP TGF-b/SMAD3 reporter, GFP fluorescence, 18 h; TGF-beta stimulated, 500 pg/mL final; also: potency is read from the fitted curve at half-maximal effect; % is scaled to controls: 0 for no effect and ±100 for the full control effect; nearly all actives have a fitted effect of over 65% in size
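HEPG2 CAGA-GFP, 1000 cells/well; 2 h settle, 37 C; cpd via pin tool; TGF-b 500 pg/mL final; 18 h, 37 C; GFP imaging ex488/em500-530; %Activity normalised to -TGF-b and +DMSO controls; CRC fit, curve class.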
TDP1 cell CPT – qHTS for Inhibitors of human tyrosyl-DNA phosphodiesterase 1 (TDP1): qHTS in cells in presence of CPT | chicken DT40 Tdp1-/-;hTDP1 cells + 20 nM CPT, ATP luminescence, 48 h | Potency, µM (series often up to 46.2 µM), inactives show top-dose activity change, negative = growth inhibition, most hits filed as inhibitors | 420,000 compounds, 12% hits; also: potency is read from the fitted curve at half-maximal effect; % is scaled to controls: 0 for no effect and ±100 for the full control effect; nearly all actives have a fitted effect of over 55% in size
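Chicken DT40 Tdp1-/- cells complemented with human TDP1, 400 cells/well, exposed to compounds plus 20 nM camptothecin for at least 48 h at 37 C; viability read as ATP content by CellTiter-Glo luminescence.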
ASM inhibitor – Inhibitors of Secretory Acid Sphingomyelinase (S-ASM): qHTS; Sphingomyelin phosphodiesterase (Homo sapiens), P17405; placental ASM, HMU-PC fluorogenic substrate, 60 min; 340,000 compounds, 0.006% hits; Potency, µM (titrated, usually from 57.5 µM), for inactives: at the top dose activity change, negative = inhibition, actives largely listed as inhibitors; also: potency is read from the fitted curve at half-maximal effect
Target sequence (P17405 47-631 limits assumed): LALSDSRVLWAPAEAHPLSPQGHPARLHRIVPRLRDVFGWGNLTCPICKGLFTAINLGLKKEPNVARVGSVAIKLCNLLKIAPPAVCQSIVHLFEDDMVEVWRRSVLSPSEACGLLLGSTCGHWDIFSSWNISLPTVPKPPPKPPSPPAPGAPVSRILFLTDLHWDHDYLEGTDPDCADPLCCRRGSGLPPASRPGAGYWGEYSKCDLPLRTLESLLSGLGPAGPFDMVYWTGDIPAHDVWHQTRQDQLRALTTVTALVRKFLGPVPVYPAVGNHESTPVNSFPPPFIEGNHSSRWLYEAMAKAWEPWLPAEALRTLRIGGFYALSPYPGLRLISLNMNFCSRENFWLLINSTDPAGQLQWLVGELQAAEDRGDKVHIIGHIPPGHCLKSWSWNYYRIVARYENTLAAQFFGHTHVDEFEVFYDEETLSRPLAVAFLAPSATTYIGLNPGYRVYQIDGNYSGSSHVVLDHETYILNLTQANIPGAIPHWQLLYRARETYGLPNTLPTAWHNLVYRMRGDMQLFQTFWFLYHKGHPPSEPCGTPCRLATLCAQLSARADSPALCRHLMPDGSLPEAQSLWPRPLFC
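Fluorogenic HMU-PC substrate (9 uM final) is turned over by placental ASM in 60 min at 37 C after a 10 min compound preincubation. Reaction ended by alkaline stop (pH 10), with fluorescence read at 386/447 nm.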
DT40 TDP1 no CPT – qHTS for Inhibitors of human tyrosyl-DNA phosphodiesterase 1 (TDP1): qHTS in cells in absence of CPT; 420,000 compounds, 15% hits; Potency, µM (highest dose often 46.2 µM), for inactives: at the top dose activity change, negative = growth inhibition, usual class: inhibitors; DT40 Tdp1-/- hTDP1 cells, no CPT, ATP luminescence, 48 h; AID 686978, 2013; also: potency is read from the fitted curve at half-maximal effect; % is scaled to controls: 0 for no effect and ±100 for the full control effect; nearly all actives have a fitted effect of over 55% in size
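Cells were dispensed at 400 per well, compounds added by pin tool, plates incubated ≥48 hr at 37 °C, then CellTiter-Glo added for 30 min at room temperature before luminescence reading. Line: DT40 Tdp1-/- complemented with hTDP1; camptothecin omitted.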
HepG2 viability – qHTS for Inhibitors of TGF-b: Cytotox Counterscreen | 410,000 compounds, 0.76% hits | Potency, µM (highest dose often 46.1 µM), for the others: at the highest dose activity change, negative = cytotoxicity, most hits filed as cytotoxic | HepG2 CAGA-GFP viability, ATP luminescence, 18 h; also: potency is read from the fitted curve at half-maximal effect
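CellTiter-Glo luminescence gave cytotoxicity after 18 hours at 37 degrees C. The cells were HepG2 CAGA-GFP in 1% FBS DMEM, stimulated with 500 pg/mL TGF-beta after compound addition. %Activity was normalised to no-cell wells (complete cell-killing) and DMSO (no toxicity), and curves were fitted and classified.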
Active calls of the source: *; ? = inconclusive; · = not tested or not shown. Rows were chosen to be rich in hits. Some 19% of all compounds tested hit in one or more screens of this group. Unless noted, calls follow the shape of the dose curve; as a rule, active = well fitted curve in the direction sought with a large enough effect; inconclusive = small, poorly fitted or top-dose-only effect, or another doubt; inactive = no such curve, though single readings can be large; an effect the other way counts as inactive or inconclusive.

SMILES	IL-1B inflam inh	TGFb SMAD3 inh	TDP1 cell CPT	ASM inhibitor	DT40 TDP1 no CPT	HepG2 viability
O=C(CSc1nc(-c2ccccc2)no1)N1CCCCC1	·	?	?	·	3.7µM*	-6%
COc1cccc(CNC(=O)COC(=O)/C=C/c2ccc(SC)cc2)c1	12	4%	-28%	65%	?	-3%
Cc1ccc(C2=CC(C)(c3ccc(C)cc3)Nc3nc(C(F)(F)F)nn32)cc1 (stereo not given)	-5	?	?	-3%	?	5%
Cc1ccc(NC(=O)CCNC(=O)c2ccc(Br)cc2)cc1S(=O)(=O)N1CCCCCC1	6	?	?	-18%	16µM*	3%
Cc1oc(-c2ccc(Cl)cc2)nc1CN1CCC(C(=O)NCc2ccco2)CC1	-21	7%	-23%	6%	?	-39%
Cc1ccc2sc(N(Cc3cccnc3)C(=O)CCOc3ccccc3)nc2c1C	·	0%	23µM*	·	18µM*	-34%
Cc1cc2oc(=O)cc(CN(C)Cc3cccc(F)c3)c2cc1Cl	9	-20%	-29%	?	-16%	-19%
Cc1ccc(C(=O)N2CCN(c3ncnc4c(C)csc34)CC2)cc1	?	0%	?	2%	16µM*	-40%
O=C(Cc1ccc(F)cc1)Nc1cccc(S(=O)(=O)N2CCCC2)c1	-8	-9%	-3%	-1%	-22%	7%
Cc1cccc(NC(=O)CSc2ncc(-c3ccc(Br)cc3)[nH]2)c1	·	?	23µM*	·	?	13µM*
Cc1ccc(S(=O)(=O)N(CC(=O)Nc2ccc(C(C)C)cc2)Cc2ccccc2)cc1	·	-22%	?	·	?	-25%
CCNc1ncc2nc(-c3cc(F)cc(F)c3)c(=O)n(Cc3ccc(F)cc3)c2n1	·	·	-4%	·	1%	·
O=C(O)c1nn(CC(=O)N2CCN(c3ncc(C(F)(F)F)cc3Cl)CC2)c(=O)c2ccccc12	-6	-12%	-25%	-24%	16µM*	-14%
CCOc1ccc(OCC)c(NC(=O)CN2CCN(CC)CC2)c1	10	1%	-7%	1%	-20%	9%
Cc1cccc2cc(CN(Cc3ccccc3)C(=S)NCCCN(C)C)c(=O)[nH]c12	-85*	-2%	?	-1%	?	-24%
COc1ccc(N(CC(=O)Nc2cc(C)ccc2C)S(=O)(=O)c2c(C)noc2C)cc1	45	-18%	?	-1%	-27%	1%
COc1ccc(CNC(=O)CS(=O)(=O)c2cccc3nsnc23)cc1	·	-2%	-3%	·	-21%	-2%
Cc1cccc(C)c1N(CC(=O)NCc1ccco1)C(=O)CNS(=O)(=O)c1ccc(F)cc1	-13	?	-27%	-16%	?	-19%
CCCS(=O)(=O)NC(=O)C1(C)CCCN(C(=O)c2ccccc2OC)C1 (stereo not given)	9	7%	7%	·	2%	0%
CCOC(=O)C1(Cc2ccccc2)CCCN(Cc2cnn(CC)c2)C1 (stereo not given)	-9	12%	3%	1%	-8%	7%
Cc1ccc(NC(=O)Nc2nnc(CSCCOc3ccc(Cl)cc3)s2)cc1	0	-7%	-25%	0%	?	-10%
CCCCn1c(SCC(=O)c2ccccc2)nc2c(sc3ccccc32)c1=O	·	1%	-12%	·	-16%	-4%
Oc1ccccc1C1C=C(c2ccc3c(c2)OCO3)NC(c2cccc(F)c2)N1 (stereo not given)	·	?	·	·	·	18µM*
CCOCCC(=O)Nc1ccc2c(c1)c(=O)n(C)n2-c1ccccc1F	-1	-7%	-27%	·	-21%	1%
CCOc1ccc(S(=O)(=O)NCC(c2ccc(N(C)C)cc2)N2CCc3ccccc32)cc1 (stereo not given)	·	-17%	?	·	?	-18%
SMILES	IL-1B inflam inh	TGFb SMAD3 inh	TDP1 cell CPT	ASM inhibitor	DT40 TDP1 no CPT	HepG2 viability
CCOC(=O)CSc1nc2ccc(N3CCOCC3)cc2c(=O)n1Cc1ccccc1	12	-2%	?	22%	-58%	2%
Clc1ccc(SCc2cc(N3CCOCC3)nc(-c3ccccn3)n2)cc1	-12	?	5.8µM*	-5%	3.3µM*	-42%
C#Cc1cccc(C(=O)N2CCCC(CCC(=O)NCc3ccccc3F)C2)c1 (stereo not given)	1	-2%	-30%	-3%	-28%	-26%
COc1cccc(CNc2ncnc3onc(C)c23)c1	·	-13%	13µM*	·	9.2µM*	-14%
NCCC(=O)N[C@H](Cc1cnc[nH]1)C(=O)O	·	·	9%	·	-3%	·
N#Cc1ccsc1NC(=O)CCN1CCN(C(c2ccccc2)c2ccccc2)CC1	-17	0%	29µM*	-2%	26µM*	-24%
CCOc1ccc2ncc3c(-c4ccccc4)nn(CC(=O)Nc4cccc(F)c4)c3c2c1	·	1%	-7%	·	-11%	3%
CC1(C(=O)Nc2ccc3c(c2)OCCO3)CCN1C(=O)Cc1ccc(-c2ccccc2)cc1 (stereo not given)	10	-16%	?	·	?	-34%
CNC(=S)NCCc1c[nH]c2ccc(OC)cc12	-17	11%	-4%	4%	-1%	1%
CCn1c2ccccc2c2cc(CN3CCN(Cc4ccc(OC)c(OC)c4)CC3)ccc21	·	?	18µM*	·	23µM*	-63%
Cc1onc(-c2ccccc2)c1C(=O)Nc1nc(-c2ccc(F)c(F)c2)cs1	11	?	?	-1%	26µM*	-49%
COc1cc(C(=O)NCCCc2nc3ccccc3n2CC(C)C)cc(OC)c1OC	·	-24%	21µM*	·	?	-30%
COc1cc(/C=C(\NC(=O)c2ccccc2)C(=O)Nc2nccs2)ccc1OC(C)=O	0	1%	-23%	-1%	-17%	4%
Cc1ccc(N2CCN(C(=O)c3[nH]c(C(F)(F)F)nc3-c3ccccc3)CC2)cc1	44	-8%	?	·	?	-8%
CCOc1ccc(CCNC(=O)c2nn(C)c3c2CSc2ccc(C)cc2-3)cc1OCC	·	?	?	·	13µM*	-15%
COc1ccc(OC)c(COC(=O)c2cc([N+](=O)[O-])ccc2N2CCOCC2)c1	44	2%	7.3µM*	-16%	4.1µM*	5%
O=C(CSc1n[nH]c(-c2ccncc2)n1)Nc1ccccc1Cl	34	-18%	-2%	7%	-16%	5%
COCc1ccc(CN2CCCC(CO)(Cc3ccccc3)C2)o1 (stereo not given)	5	-6%	-4%	4%	?	-10%
CCc1ccc(-c2nc(SCC(=O)N(CC)C3CCS(=O)(=O)C3)n[nH]2)cc1 (stereo not given)	-3	-6%	-10%	·	-11%	-3%
